Source: PubChem BioAssay AID628 (Vanderbilt High Throughput Screening Facility, 2007)
The whole screen tested about 64,000 compounds, of which about 2,200 (3.4%) were called active.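 Rule for the calls: active = calcium fluorescence response, raw or row-and-column corrected B-score, differing from the plate sample mean either way at a set confidence level, mostly lower; inactive = the rest.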 The list comes from a sample in which actives are over-represented; it also holds similar structures and randomly drawn compounds.

Molecular target: Muscarinic acetylcholine receptor M1 (Rattus norvegicus) (UniProt P08482)
Assay: antagonists of rat M1 muscarinic receptor (AID 628)
Conditions: CHO-M1 cells, Fluo-4 calcium, ACh EC80 antagonist mode; at 10 µM; hits give low values

Chain of Muscarinic acetylcholine receptor M1 (Rattus norvegicus) (P08482 whole entry, looked up): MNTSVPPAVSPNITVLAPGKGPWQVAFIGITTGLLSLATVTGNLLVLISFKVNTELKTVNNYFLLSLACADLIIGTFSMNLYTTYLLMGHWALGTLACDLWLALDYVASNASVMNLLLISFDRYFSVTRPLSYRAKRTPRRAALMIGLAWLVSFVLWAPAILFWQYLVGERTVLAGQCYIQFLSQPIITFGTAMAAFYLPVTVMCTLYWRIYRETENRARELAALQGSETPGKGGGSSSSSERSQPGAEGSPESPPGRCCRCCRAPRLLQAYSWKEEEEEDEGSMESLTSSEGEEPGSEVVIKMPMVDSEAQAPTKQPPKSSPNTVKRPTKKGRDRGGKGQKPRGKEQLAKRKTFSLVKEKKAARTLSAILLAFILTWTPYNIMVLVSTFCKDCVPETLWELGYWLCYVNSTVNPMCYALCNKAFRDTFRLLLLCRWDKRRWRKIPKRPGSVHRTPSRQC

Row | SMILES | B-score
1 | O=C(c1ccccc1)c1ccc(OC(=O)N2CCCC2)cc1 | -0.578 (inactive)
2 | Cc1ccc(-c2noc(CCC(N)=O)n2)cc1 | 0.182 (inactive)
3 | COc1cccc2sc(Nc3nc(C)c(C(C)=O)s3)nc12 | -5.09 (active)
4 | Cc1cc(N2C(=O)C(=O)/C(=C(/O)c3ccc(Cl)cc3)C2c2cccc(Br)c2)no1 (stereo not given) | 0.0445 (inactive)
5 | CCC(C)(C(=O)NC1CCCC1)N(C(=O)CNC(C)=O)c1ccc(C)cc1 (stereo not given) | 0.0894 (inactive)
6 | COc1cc(Cl)c(C)cc1NC(=O)CSc1nnc(-c2ccco2)n1CC(C)C | -3.28 (active)
7 | Cc1cccn2c(=O)c3cc(C#N)c(=O)n(CCCN4CCOCC4)c3nc12 | -0.356 (inactive)
8 | Cc1ccc(-c2csc3nnc(SCC(=O)NCc4ccco4)n23)cc1 | -10.4 (active)
9 | Cc1nc2ccccc2c2oc(C(=O)NCCCN3CCC(C)CC3)cc12 | -6.51 (active)
10 | O=C(c1cnn2ccccc12)N1CCc2ccccc21 | -0.297 (inactive)
11 | Cc1ccc(Cc2cncc(O)c2)cc1S(=O)(=O)O | -0.895 (inactive)
12 | CC1Oc2ccccc2N(Cc2cccnc2)C1=O (stereo not given) | 1.07 (inactive)
13 | O=c1c2ccccc2oc2nc3n(c(=O)c12)CCCS3 | 0.0394 (inactive)
14 | CCOC(=O)Cc1csc(NC(=O)CSc2nc(C)cc(=O)[nH]2)n1 | -0.287 (inactive)
15 | Cc1ccc(C(c2sc3nc(C)nn3c2O)N2CCN(c3ccccc3)CC2)cc1 (stereo not given) | 0.39 (inactive)
16 | CCOC(=O)C1(C(F)(F)F)N=C(N(C)C)OC(N(C)C)=N1 | 0.0434 (inactive)
17 | CCC(=O)c1ccc(OCC(O)CN2C(=O)NC(C)(C)C2=O)cc1 (stereo not given) | 0.82 (active)
18 | CC(C)NS(=O)(=O)c1ccc(NC(=O)c2cccnc2)cc1 | 1.03 (inactive)
19 | Cc1cc(C)n(-c2nc(SCC(=O)N3CCCC3)c3c4c(sc3n2)CCCC4)n1 | -2.83 (active)
20 | CCc1ccccc1NC(=O)CSc1nnc([C@@H](NC(=O)OC(C)(C)C)C(C)CC)o1 (stereo not given in full) | -0.00145 (inactive)
21 | CCOC(=O)c1c(-c2ccc(C)cc2C)csc1NC(=O)CSc1nnnn1C | -1.47 (active)
22 | CC1CN(c2cc(=O)n(-c3cccc(Br)c3)c(=O)[nH]2)CC(C)O1 (stereo not given) | -0.299 (inactive)
23 | CCOC(=O)c1[nH]c2ccc(OC)cc2c1NC(=O)N1CCOCC1 | 0.577 (inactive)

Row | SMILES | B-score
24 | COCCn1c(CN(Cc2ccccc2)Cc2ccccc2)nc2c1c(=O)n(C)c(=O)n2C | 0.00241 (inactive)
25 | COC(=O)COc1ccc2oc(=O)cc(C)c2c1 | 0.286 (inactive)
26 | Cn1c(=O)c2c(nc(OCc3cccnc3)n2Cc2ccccc2)n(C)c1=O | -0.0901 (inactive)
27 | O=C(NCCc1ccc2c(c1)OCCO2)c1cc2ccccc2o1 | -3.3 (active)
28 | CCCCN(CC)C(=O)CN(C)S(=O)(=O)c1cccc2nsnc12 | -0.0458 (inactive)
29 | COc1ccc(OCC(=O)N2CCOCC2)cc1 | -0.0545 (inactive)
30 | N#Cc1ccc(OCCN2C(=O)NC3(CCSC3)C2=O)cc1 (stereo not given) | 0.213 (inactive)
31 | CC1(C)Cc2c(sc3nc4n(c(=N)c23)CCCCC4)CO1 | -2.66 (active)
32 | CC(=O)N1CCN(C(=O)Nc2cccc(C(F)(F)F)c2)CC1 | -0.154 (inactive)
33 | CCOc1cc(/C=N/n2cnnc2)c(Br)cc1O | 0.717 (inactive)
34 | CC(=O)Nc1ccc(-c2cn3cccnc3n2)cc1 | -0.0342 (inactive)
35 | Cc1ccccc1Cn1c(=O)[nH]c2ccccc21 | -1.7 (inactive)
36 | Cn1c(-c2ccc(F)cc2)cnc1SCC(=O)NCc1ccco1 | 0.325 (inactive)
37 | Cc1ccc(Cn2c(NC(=O)c3ccco3)nc3ccccc32)cc1 | 0.141 (inactive)
38 | CCOC(=O)c1ccc(N2C(=O)CC(N3CCC(C(=O)OCC)CC3)C2=O)cc1 (stereo not given) | -0.522 (inactive)
39 | COc1ccc(NC(=O)Nc2cccc3cccnc23)cc1 | -0.447 (inactive)
40 | N=c1c2c3c(sc2ncn1N)CCCCC3 | 1.08 (inactive)
41 | CN(C)CCCNc1c2c(c(C#N)c3nc4ccccc4n13)CCC2 | -3.92 (active)
42 | O=C(c1cccs1)N1CCCC(c2nc(-c3ccc(F)cc3)no2)C1 (stereo not given) | -1.27 (inactive)
43 | CCOc1ccccc1C1CC(c2ccccc2)Nc2nc(N)nn21 (stereo not given) | 0.59 (inactive)
44 | CC1Cc2nc(SCC(=O)Nc3ccccc3F)n(C)c(=O)c2S1 (stereo not given) | -0.851 (inactive)
45 | CSCCC(NC(N)=O)C(=O)N(C)CC(=O)Nc1ccc(C)cc1 (stereo not given) | -0.414 (inactive)
46 | CCCCCC(=O)Nc1ccc2oc(-c3ccncc3)nc2c1 | 0.442 (inactive)

Row | SMILES | B-score
47 | COc1ccccc1OCCOc1ccc(/C=N/n2cnnc2)cc1 | -2.39 (active)
48 | CCOc1cc(S(=O)(=O)NCc2ccc3c(c2)OCO3)ccc1F | 0.637 (inactive)
49 | COc1cc(C2C(C(=O)Nc3ccccc3OC)=C(C)Nc3ncnn32)ccc1O (stereo not given) | -0.653 (inactive)
50 | CC(C)N1C(=O)C2C(C(=O)NC3CCCCC3)C3C=CC2(O3)C1C(=O)NC1CCCC1 (stereo not given) | -0.055 (inactive)
51 | CCOc1ccccc1N=C1NC(=O)CS1 | 0.266 (inactive)
52 | Cc1ccc(C)c(NC(=O)CSc2nnc(Cc3cccn3C)n2-c2ccc(F)cc2)c1 | 0.873 (inactive)
53 | O=C(Nc1ccncc1)c1c(F)cccc1F | -4.49 (active)
54 | CCOc1ccc(C(=O)Nc2ccncc2)cc1 | 0.109 (inactive)
55 | CCOC(=O)C1CCN(C(=O)C2CCN(S(=O)(=O)N3CCCC3)CC2)CC1 | -0.822 (inactive)
56 | CCOC(=O)c1c(NC(=O)CSc2nnc(C)c(=O)[nH]2)sc2c1CCC2 | 0.293 (inactive)
57 | COc1ccc(N2C(=O)c3cccc4cccc(c34)C2=O)nn1 | 0.203 (inactive)
58 | Cc1ccc(-c2nn(-c3ccccc3)cc2CN(Cc2ccccc2)C(=O)CCC(=O)O)o1 | -0.258 (inactive)
59 | CCOC(=O)CCc1c(C)c(C#N)c2[nH]c3ccccc3n2c1=O | -0.0991 (inactive)
60 | COc1ccc(CCNc2ncnc3nc[nH]c23)cc1OC | -0.37 (inactive)
61 | CCOc1ccccc1C1C(C(=O)OC)=CN(C)C=C1C(=O)OC | 0.428 (inactive)
62 | Cc1nc2sc(C(c3ccco3)N3CCC4(CC3)OCCO4)c(O)n2n1 (stereo not given) | 0.231 (inactive)
63 | CCC(c1nnnn1C1CCCC1)N(Cc1cccs1)Cc1cc2cccc(C)c2[nH]c1=O (stereo not given) | 1.98 (active)
64 | O=C(Nc1cccnc1)c1ccc2c(c1)OCO2 | -0.335 (inactive)
65 | COC(=O)C1=C(C)Nc2ncnn2C1c1ccco1 (stereo not given) | 0.342 (inactive)
66 | O=C(CCCN1C(=O)C2C3C=CC(C3)C2C1=O)N1CCN(c2ccccc2)CC1 (stereo not given) | -0.518 (inactive)
67 | Cc1cc(NC(=O)CCC2COc3ccccc3O2)no1 (stereo not given) | -0.711 (inactive)
68 | Cn1c(=O)[nH]c(=O)c2c1nc(CN1CCN(c3ccccc3F)CC1)n2CCc1ccccc1 | -0.0585 (inactive)
69 | Cc1noc(C)c1CSc1nnc2ccc3ccccc3n12 | 0.103 (inactive)

Row | SMILES | B-score
70 | COC(=O)C(NC(C)=O)(Nc1nc2c(s1)CCCC2)C(F)(F)F (stereo not given) | 0.181 (inactive)
71 | CCOC(=O)C1CCN(Cc2coc3ccc(Cl)cc3c2=O)CC1 | -5.08 (active)
72 | N#CCCN1CCN(S(=O)(=O)c2ccc(S(=O)(=O)NC3CC3)cc2)CC1 | -0.837 (inactive)
73 | O=C(NCCCN1CCCCCC1)C1CC(=O)N(C2CCCC2)C1 (stereo not given) | -2.1 (active)
74 | N#Cc1c2c(c(-c3ccccc3)[nH]c1=O)CCCC2 | -0.0345 (inactive)
75 | CCOc1ccc(CN(Cc2ccco2)C(c2cccs2)c2nnnn2C(C)(C)C)cc1 (stereo not given) | -0.0188 (inactive)
76 | CCc1nnc(NC(=O)CCC(=O)O)s1 | 0.852 (inactive)
77 | CC(C)(C)NC(=O)C(c1ccco1)N(Cc1ccc2c(c1)OCO2)C(=O)Cn1nnc2ccccc21 (stereo not given) | -0.446 (inactive)
78 | O=C(C1CC1)N1CCN=C1SCc1ccc(Cl)cc1 | 0.588 (inactive)
79 | CCN1CCN(c2c(Cl)cccc2NC(=O)c2ccc(Br)o2)CC1 | -6.97 (active)
80 | O=C(NCCCNC(=O)NC1CCCCC1)NC1CCCCC1 | 0.589 (inactive)
81 | C=CCOc1ccc(/C=N/n2cncn2)cc1OC | 0.195 (inactive)
82 | Cc1ccc(S(=O)(=O)Nc2ccccc2CNc2c(C)n(C)n(-c3ccccc3)c2=O)cc1 | 0.193 (inactive)
83 | CCOc1cccc(C(=O)Nc2cccnc2)c1 | 1.02 (inactive)
84 | COc1ccc(-n2nnnc2SCC(=O)c2ccc(OC)c(OC)c2)cc1 | -0.785 (inactive)
85 | Cc1cccc(C)c1NC(=O)N1CC=C(n2c(=O)[nH]c3ccccc32)CC1 | 0.257 (inactive)
86 | c1ccc(-c2nnc3n2NC(c2ccc4c(c2)OCO4)S3)cc1 (stereo not given) | -0.212 (inactive)
87 | CN1CCN(CC(=O)Nc2sc3c(c2C#N)CCC(C(C)(C)C)C3)CC1 (stereo not given) | -2.38 (active)
88 | CCN(c1ccc2c(c1)OCO2)S(=O)(=O)c1cc(Br)cc2c1N(C(=O)C1CC1)CC2 | -0.598 (inactive)
89 | O=C(CCn1c(=O)[nH]c2ccccc2c1=O)NCCCN1CCN(c2cccc(Cl)c2)CC1 | -1.14 (inactive)
90 | CCN(CC)C(=O)CCC(=O)Nc1ccc(C(=O)OC)cc1 | -0.0517 (inactive)
